# Results reported in ChEMBL document CHEMBL3988442, “University of Dundee, Small-Polar-MMV Screening Library” (2021).
# The campaign covered roughly 48,000 compounds. About 13,000 (27%) showed an effect of 50% or more. The list shows a part of the results.
# System: Wolbachia pipientis
# Assay: Anti-Wolbachia Cell-Based Screen
# Format: functional
# Set-up: scale not given: in the data most compounds retested in dose-response had high values
# Conditions: 5 µM
row,Structure (SMILES),Percent Effect [%]
1,COc1ccc(-c2nc(CN3CCc4c(ncn4C)C3)cs2)cc1,30.48
2,Cn1cc(C2CCCN2C(=O)c2ccc(OCC3CC3)nc2)cn1 (centres undefined),114.7
3,Cc1cc(CN[C@H](C(N)=O)[C@@H](C)O)c(C)s1,-13.15
4,COc1ccc2c(c1)C(=O)CC1(CCN(Cc3ccc(F)cc3)CC1)O2,107.4
5,COCc1cccc(NC(=O)NCc2ncc(C)c(OC)c2C)c1,-10.08
6,O=C(N1CCCO1)[C@@]12CCO[C@@H]1CCN(Cc1cccs1)C2.O=C(O)C(F)(F)F,96.37
7,CN1Cc2nc[nH]c2C[C@H]1C(=O)NC1CCCCC1,0.3029
8,CCc1nc(CN2CCc3c(ncn3C3CC3)C2)cs1,49.69
9,CC1CCN(C(CNC(=O)CCn2cccn2)c2cccs2)CC1 (centres undefined),3.155
10,O=C(c1ncoc1C1CCCO1)N1CC2(CCCC2)c2ccccc21 (centres undefined),-7.876
11,CCc1ncc2c(n1)CN(C(=O)c1c(C)[nH]c(C(C)=O)c1C)C2,1.251
12,CCN1CC(C)(C)CN(C(=O)CCc2ccccc2)CC1=O,98.77
13,Cn1cccc1C(=O)N1CCC2(CCCN(CC3CC3)C2=O)C1 (centres undefined),2.832
14,CCc1nc(C2CCCN(C(=O)c3ccc4[nH]cnc4c3)C2)no1 (centres undefined),87.55
15,CC(C)N1CCCC(CCCc2ccccn2)(C(=O)O)C1 (centres undefined),-10.26
16,O=C(NCC1CC[C@@H]2[C@@H]1OCCN2Cc1cccs1)c1ccco1.O=C(O)C(F)(F)F (some centres undefined),0.6461
17,O=C(c1cnccn1)N1CCCC(Cc2cccc3ncccc23)C1 (centres undefined),146.1
18,c1cnnc(N2CCCC2CNCc2cc[nH]n2)c1 (centres undefined),6.061
19,CCCN(C(=O)c1ccc(-n2ccnn2)cc1)c1cccnc1,-3.595
20,Cc1ccccc1CN(CCN(C)C)C(=O)c1ccc2nccn2c1,-23.59
21,COC(=O)CCN1CCCC1c1cccc2c1OCCO2 (centres undefined),6.335
22,NC(=O)Nc1cc(Br)cnc1OCC(F)(F)F,3.483
23,COc1cc(CN(C(=O)Nc2cccnc2OC)C2CC2)ccc1O,-7.175
24,O=C(NCC1CCS(=O)(=O)C1)c1ccc(NC(=O)c2ccco2)cc1 (centres undefined),100.2
25,CCS(=O)(=O)N1CCC(n2nc(-c3cc(C)oc3C)ccc2=O)CC1,128.2
26,CC(C)C(=O)N1CCN(S(C)(=O)=O)CC2(CC(=O)N(C)C2)C1 (centres undefined),4.406
27,Clc1ccc(NCc2nnc(C3CC3)o2)cc1Cl,-1.785
28,O=C(CC1CC1)N1CCCn2c(nnc2Cn2cccc2)C1,-9.469
29,Cc1cnc2c(S(=O)(=O)NCC3CCN(C4CC4)C3)cccc2c1 (centres undefined),-24.19
